KinaseGlo FLuc: Counterscreen for Luciferase (Kinase-Glo TM) Inhibition | Luciferin 4-monooxygenase (Photuris pensylvanica), Q27757 | Kinase-Glo luciferase, ATP luminescence, 8 min | Potency, µM (titrated, usually from 38.3 µM), without a hit: at the top dose activity change, negative = inhibition, hits mostly inhibitors | 0.28% of 200,000 active | AID 1379, 2008; also: % is scaled to controls: 0 for no effect and ±100 for the full control effect; nearly all actives have a fitted effect of over 60% in size
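Compounds were added to a substrate mix at pH 7.2 (50 mM imidazole, 10 uM ATP, within the enzyme's linear range), followed by Kinase-Glo detection reagent; luminescence was measured after 8 minutes at ambient temperature.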
HPGD block: qHTS Assay for Inhibitors of HPGD (15-Hydroxyprostaglandin Dehydrogenase); 15-hydroxyprostaglandin dehydrogenase [NAD(+)] (Homo sapiens), P15428; purified HPGD, NADH fluorescence kinetic, PGE2 substrate; Potency, µM, for inactives: top-dose activity change, negative = inhibition, most hits filed as inhibitors; 4.3% of 150,000 active; AID 894, 2007; active = well fitted inhibition curve with a large enough effect, not every such curve was filed as active; inconclusive = small, poorly fitted or top-dose-only effect, or another doubt; inactive = no such curve, though single readings can be large or run the other way; also: % is scaled to controls: 0 for no effect and ±100 for the full control effect
Target sequence (P15428 whole entry, looked up): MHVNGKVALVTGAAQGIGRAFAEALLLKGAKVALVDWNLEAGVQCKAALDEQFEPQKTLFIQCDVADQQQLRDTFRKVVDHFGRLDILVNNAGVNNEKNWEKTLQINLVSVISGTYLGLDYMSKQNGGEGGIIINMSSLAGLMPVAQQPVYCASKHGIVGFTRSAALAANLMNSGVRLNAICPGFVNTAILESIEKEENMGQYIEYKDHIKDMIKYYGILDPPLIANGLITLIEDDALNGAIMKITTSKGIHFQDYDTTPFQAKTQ
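NADH formation kinetics: reaction with 30 uM PGE2 and 1 mM NAD+ (final), 20 nM enzyme, Tris-HCl pH 8 with Tween 20, after 15 min compound preincubation at room temperature. Fluorescence change, last versus first of five reads.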
ALDH1A1 inh: qHTS Assay for Inhibitors of Aldehyde Dehydrogenase 1 (ALDH1A1) | Purified ALDH1A1, NADH fluorescence, propionaldehyde substrate | Potency, µM (titrated, usually from 75.3 µM), inactives show top-dose activity, negative = inhibition, hits mostly inhibitors | 7.3% of 220,000 active | AID 1030, 2008; active = well fitted inhibition curve with a large enough effect, not every such curve was filed as active; inconclusive = small, poorly fitted or top-dose-only effect, or another doubt; inactive = no such curve, though single readings can be large or run the other way;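 also: plate controls were no enzyme wells and a reference inhibitor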
Target sequence (P00352 whole entry, looked up): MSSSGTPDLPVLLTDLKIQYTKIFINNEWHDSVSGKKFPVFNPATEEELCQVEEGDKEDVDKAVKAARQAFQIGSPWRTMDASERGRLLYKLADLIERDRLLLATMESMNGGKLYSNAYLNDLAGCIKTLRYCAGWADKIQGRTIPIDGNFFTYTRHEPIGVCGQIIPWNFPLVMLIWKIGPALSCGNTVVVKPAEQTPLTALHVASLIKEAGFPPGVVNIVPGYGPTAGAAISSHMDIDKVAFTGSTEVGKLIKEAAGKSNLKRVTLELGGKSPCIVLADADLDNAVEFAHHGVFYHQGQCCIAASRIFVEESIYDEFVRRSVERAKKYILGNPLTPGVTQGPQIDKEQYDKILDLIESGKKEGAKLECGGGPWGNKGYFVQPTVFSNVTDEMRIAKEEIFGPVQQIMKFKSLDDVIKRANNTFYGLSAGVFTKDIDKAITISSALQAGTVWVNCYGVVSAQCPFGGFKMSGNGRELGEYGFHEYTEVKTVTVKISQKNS
HTT ATP protect: qHTS Multiplex Assay to Identify Dual Action Probes in a Cell Model of Huntington: Cytoprotection (ATP); PC12 HTT-Q103 induced, cytoprotection, ATP luminescence, 40 h; Potency, µM (highest dose often 56.4 µM), without a hit: cytoprotection (ATP increase), hits mostly activators; 0.14% of 230,000 active; AID 1471, 2008; also: % of control where 0% means no effect; nearly all actives have a fitted effect of over 45% in size
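Rat PC12, Q103 Htt exon1-GFP fusion, ecdysone promoter; tebufenozide inducer 100 nM final; compound titration; qHTS, 1500 cells/well; ATPlite luminescent read.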
HttQ103 aggreg: qHTS Multiplex Assay to Identify Dual Action Probes in a Cell Model of Huntington: Aggregate Formation (GFP). PC12 HttQ103-GFP aggregates, Acumen cytometry, 40 h. Potency, µM (top dose mostly 46.1 µM), without a hit: at the highest dose activity change, negative = inhibition, hits mostly inhibitors. 1.1% of 220,000 active; also: % is scaled to controls: 0 for no effect and ±100 for the full control effect; nearly all actives have a fitted effect of over 60% in size
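Inducible Q103 Huntingtin exon 1–GFP PC12 line, 1500 cells/well in phenol red free DMEM with 5% equine and 5% calf serum. Tebufenozide 100 nM induced expression; compounds titrated; aggregates quantified by cytometry.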
Lamin A splicing: qHTS Assay for Modulators of Lamin A Splicing. AID 1487, 2009. Potency, µM (highest dose often 46.1 µM), without a hit: at the top dose ratio change, negative = inhibition, most hits filed as inhibitors. 0.01% of 200,000 active. HeLa LMNA splicing GFP/RFP minigene ratio, 48 h; active = well fitted inhibition curve with a large enough effect in the signal ratio, with a control signal flat, not every such curve was filed as active; inconclusive = small, poorly fitted or top-dose-only effect, or effect the other way, or a change in a side signal; the % refers to the signal ratio; also: % is scaled to controls: 0 for no effect and ±100 for the full control effect
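S3 HeLa cells stably expressing lamin A-EGFP splicing minigene plus DsRed2, 600 cells/well, 48 h compound exposure at 37C. Laser-scanning cytometry; analysed as GFP (500-530 nm)/RFP (575-640 nm) total intensity ratio; 0.5% DMSO vehicle.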
Starred values were filed as active, the others as inactive; ? = inconclusive; · = not tested or not shown; [ ] = another dose, or the depositor's remark. The list is not random: actives were taken first. Their share in the collection is about 9%. Unless noted, calls follow the shape of the dose curve; as a rule, active = well fitted curve in the direction sought with a large enough effect; inconclusive = small, poorly fitted or top-dose-only effect, or another doubt; inactive = no such curve, though single readings can be large; an effect the other way counts as inactive or inconclusive. Potency is read from the fitted curve at half-maximal effect.

SMILES	KinaseGlo FLuc	HPGD block	ALDH1A1 inh	HTT ATP protect	HttQ103 aggreg	Lamin A splicing
COC(=O)c1ccc(CSc2nc3c(cnn3-c3ccccc3)c(=O)[nH]2)o1	-1.6%	-21.6%	1.7%	5.8%[10 µM]	-6.0%	7.5%
COc1cc(/C=N/NC(=O)c2ccncc2)ccc1OC(=O)c1ccccc1Cl	-1.0%	·	-3.6%	·	·	-13.2%[46 µM]
O=C(c1cccc(F)c1)N1CCN(c2ccc([N+](=O)[O-])c(N3CCOCC3)c2)CC1	-0.3%	-9.6%	7.94µM*	24.6%[10 µM]	-0.3%	1.9%
COc1ccc(-c2c(C(C)=O)c(C)nc3sc4c(=O)[nH]nnc4c23)cc1	0.5%	17.8µM*	?	22.8%[10 µM]	5.9%	16.2%
COC(=O)N1CCN(c2ccc(C(C)=O)cc2)CC1	1.3%	-14.6%	?	6.8%	10.4%	2.7%
O=C(NCCOc1ccc(Cl)cc1)C1CC(=O)N(c2ccc(F)cc2)C1 (configuration not stated)	-4.3%	-11.8%	25.1µM*	-4.7%[10 µM]	-6.4%	?
C[C@@H](C(=O)NCC1CC1)[C@@H]1C[C@@]1(C)[C@@H](NC(=O)OCc1ccccc1)c1ccccc1	4.4%	-24.9%	-8.7%	-17.2%	-27.6%	-7.4%
O=C1N=C(N2CCOCC2)SC1=C1CCCCC1	?	-28.5%	2µM*	12.0%	-1.6%	?
CSc1nc(O)c(/C=C2\C=Nc3ccccc32)[nH]1	6.31µM*	?	?	27.2%[10 µM]	19.3%	-6.1%
CCOC(=O)c1c(NC(=O)C(Sc2ccccc2)c2ccccc2)sc(C(N)=O)c1C (configuration not stated)	-2.1%	28.2µM*	14.1µM*	-17.3%	-17.2%	13.1%
Cc1cccc(C)c1-n1nnnc1-c1cnccc1C(F)(F)F	·	·	20µM*	-1.4%[10 µM]	5.1%[9.22 µM]	·
CCc1ccc(NS(=O)(=O)c2ccc(Cl)cc2OC)cc1	-4.0%	-9.8%	0.5%	·	·	·
CC(=O)c1ccc(-n2c(-c3cc(-c4ccco4)[nH]n3)n[nH]c2=S)cc1	-1.8%	5.62µM*	-8.8%	-28.9%	24.4%	2.9%
O=C(N/N=C/c1ccc2c(c1)OCCO2)c1ccncc1	·	·	·	27.1%[10 µM]	7.0%[9.22 µM]	·
S=c1[nH]nc(-c2ccc(Cl)cc2)n1Cc1ccccc1	-5.6%	?	11.2µM*	-6.9%[10 µM]	-17.5%	6.4%
O=C(c1ccco1)N1CCN(C(c2ccccc2F)c2nnnn2Cc2cccs2)CC1 (configuration not stated)	4.7%	-5.0%	17.8µM*	23.3%[10 µM]	-2.5%	-9.5%
COc1ccc2c(c1)C1C=CCC1C(c1cc3c(cc1Br)OCO3)N2 (configuration not stated)	-0.6%	-6.8%	-0.8%	-102.4%	-5.2%	?
O=C(Cc1ccc(Cl)cc1)N1CCN(C(=O)c2ccco2)CC1	-3.8%	0.1%	-5.6%	-16.4%	3.6%	1.7%
CCCn1c(CN2CCN(c3cccc(Cl)c3)CC2)nc2c1c(=O)n(C)c(=O)n2C	-1.9%	-1.6%	?	-128.1%	5.62µM*	-13.8%
COc1ccc(/C=N/NC(=S)Nc2cccc(C(=O)O)c2)cc1OC	-1.1%	-28.6%	-1.4%	-0.5%[10 µM]	4.6%	-6.8%
CCCN1C(=O)/C(=C/c2ccc(C)o2)SC1=Nc1ccc(OCC)cc1	-2.7%	-11.0%	7.94µM*	1.5%	28.0%	-0.4%
CCN(CC)S(=O)(=O)c1ccc(NS(=O)(=O)c2ccc(O)c([N+](=O)[O-])c2)cc1	1.6%	35.5µM*	5.01µM*	4.7%[10 µM]	7.1%	-7.6%
NC(=O)C1CCN(c2ccc(S(=O)(=O)N3CCC(Cc4ccccc4)CC3)cn2)CC1	-3.7%	·	4.6%	17.4%[10 µM]	-28.2%	?
COCCn1nnnc1C(c1cc2cc(C)ccc2[nH]c1=O)N1CCc2ccccc21 (configuration not stated)	-2.3%	-22.4%	3.16µM*	-2.0%	-2.5%	9.4%
CCN(CC)Cc1ccc(Nc2ccnc3cc(Cl)ccc23)cc1O	0.2%	-8.9%	-3.6%	14.1µM*	·	·
SMILES	KinaseGlo FLuc	HPGD block	ALDH1A1 inh	HTT ATP protect	HttQ103 aggreg	Lamin A splicing
CN1CCN(C(=O)c2cc(-c3ccco3)on2)CC1	-4.1%	31.6µM*	-4.7%	22.0%	6.9%	6.0%
CCOC(=O)c1c(C)oc2nc(C)nc(NCCc3ccc(S(N)(=O)=O)cc3)c12	·	·	·	·	·	-7.1%[46 µM]
Cc1cccc(Oc2ncc(-c3ccc(Cl)cc3)cn2)c1C	0.0%	-12.2%	4.7%	-45.9%	-12.9%	-6.8%
CCCCN(Cc1ccccc1)C(=O)C1CCCN(S(=O)(=O)c2cnc[nH]2)C1 (configuration not stated)	1.3%	-5.9%	14.1µM*	1.0%	2.4%	0.0%
NN/C(=C\[N+](=O)[O-])Nc1ccccc1	-2.9%	·	?	-44.6%	0.8%	?
CCc1ccccc1N=C1S/C(=C/c2ccccc2OCC(=O)N2CCOCC2)C(=O)N1C	3.4%	-3.8%	1.3%	13.8%[10 µM]	-14.1%	?
CCOc1cccc(C(=O)NC2CCCCC2)c1	5.4%	28.2µM*	0.6%	-11.0%	-16.1%	-16.1%
CCN(CC)c1ccc(/C=C(\C#N)c2nc(-c3cccs3)c(NC(C)=O)s2)cc1	·	·	?	3.3%[10 µM]	12.6µM*	?
COc1cc(/C=C2\C(=O)N(CCC#N)N=C2C)ccc1OCC(=O)Nc1ccccc1	-3.2%	10µM*	12.6µM*	10.2%[10 µM]	-10.4%	-2.8%
COCCOC(=O)c1c(C)n(C)c2ccc(OC(=O)C3CC3)cc12	8.1%	-16.1%	10µM*	27.6%	0.4%	3.5%
O=C(NCC1CCCO1)/C(=C\c1ccco1)NC(=O)c1ccc(Cl)cc1 (configuration not stated)	4.6%	·	?	?	38.0%[9.22 µM]	·
Cc1noc(C)c1CSc1nnc(-c2ccccc2)n1Cc1ccco1	0.1%	-10.9%	-3.2%	-23.5%[10 µM]	?	1.3%
O=C(NCc1ccccc1)c1ccc2c(=O)[nH]c3c(C(=O)NCC4CCCO4)sc(=S)n3c2c1 (configuration not stated)	-1.9%	·	20µM*	-5.9%[10 µM]	20.8%	?
CC(C)CCNC(=O)c1ccc2c(SCC(=O)O)c3c(nc2c1)CCCC3	3.0%	28.2µM*	?	·	22.1%	-3.9%
O=C(NCc1ccc2c(c1)OCO2)C1CCC(CNS(=O)(=O)c2cccc3nsnc23)CC1 (configuration not stated)	-1.9%	-2.4%	?	-26.5%	-12.7%	4.5%
O=C(COc1ccccc1)Nc1nnc(S(=O)(=O)N2CCCC2)s1	·	·	·	·	·	13.2%[46 µM]
COc1ccc(NC(=O)CS(=O)CC(=O)Nc2cc(Cl)ccc2OC)cc1 (configuration not stated)	1.2%	-7.9%	8.2%	4.4%[10 µM]	-5.7%	-5.8%
CCCC(=O)Nc1ccc2nc(SCC(=O)Nc3nccs3)sc2c1	3.1%	-12.4%	0.1%	12.9%[10 µM]	-9.7%	-8.8%

Assay outcomes deposited in PubChem BioAssay by National Center for Advancing Translational Sciences (NCATS).
